Sampled rows, rich in hits. Any-hit rate of the full collection: about 2.9%.
SKN-1 block: C. elegans SKN-1 inhibition; C. elegans VP596 Pgst-4::GFP/RFP ratio, acrylamide-induced, 24 h; inhibition, % at 21.8 µM; 0.49% of 360,000 active; AID 624304;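 active = interference check ratio from 0.5 to 1.5 plus GFP to RFP signal ratio inhibition reaching or exceeding a fixed threshold, cut at about 30% in these data, passing the limit was not always enough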
PG9 Ab binder: PG9 antibody binding by small molecule; TR-FRET gp120-PG9 antibody binding; inhibition, % at 6.7 µM; 0.43% of 360,000 active; AID 624416; in the data active = inhibition above about 8.5%
PGE2 EP2 inh: inhibitors of human EP2 prostaglandin E2 receptor. P43116. C6 glioma cells expressing human EP2, cAMP TR-FRET; cells stimulated with saturating PGE2. inhibition, % at 25 µM. 0.52% of 260,000 active;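 active = percent inhibition above 40 after rounding to a whole number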;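 note: rat C6 glioma host cells with rolipram phosphodiesterase inhibitor present; the protocol text gives 20 µM as final concentration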
Target sequence (P43116 whole entry, looked up): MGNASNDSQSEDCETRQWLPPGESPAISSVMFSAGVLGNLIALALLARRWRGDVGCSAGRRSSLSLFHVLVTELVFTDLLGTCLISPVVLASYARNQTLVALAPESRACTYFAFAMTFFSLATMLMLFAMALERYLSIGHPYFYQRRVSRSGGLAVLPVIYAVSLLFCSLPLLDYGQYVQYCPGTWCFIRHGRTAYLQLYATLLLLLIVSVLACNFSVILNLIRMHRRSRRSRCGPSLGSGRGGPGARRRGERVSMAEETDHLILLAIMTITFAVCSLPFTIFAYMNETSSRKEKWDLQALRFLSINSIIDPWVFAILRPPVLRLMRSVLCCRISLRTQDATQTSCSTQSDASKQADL
EP2 mod: modulators of human EP2 prostaglandin E2 receptor | P43116 | EP2-expressing cells, cAMP HTRF FRET, PGE2 co-stimulation | induction, % at 25 µM | 0.83% of 260,000 active;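 active = compounds whose cAMP rise, as percent of the full-agonist control response, exceeds 60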;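 note: rat C6 glioma line stably carrying human EP2 under a CMV promoter; the protocol text gives 20 µM as final concentration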
RAM inhibit: yeast RAM network inhibition; S. cerevisiae dse1pr::URA3 reporter, 5-FOA growth OD615, 2 d; analog-sensitive cbk1-as2 kinase mutant strain; inhibition, % at 50 µM; 1.8% of 190,000 active;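 active = inhibition above a set limit, 3 SD over mean compound inhibition, cut at about 8.4% in these data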;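 note: inhibition rescues growth on 5-FOA so higher OD means more RAM inhibition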
NR1D1 modulator: modulators of human Rev-erb alpha DNA binding. activity, % at 10 µM. Rev-erbα–FITC-DNA binding, fluorescence polarization, 90 min. P20393. 0.79% of 370,000 active;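 active = activity above about 14%, limit read from the data; passing the limit was not always enough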
Numbers stand for hits; i = inactive; nt = no result shown; ! = a repeat was not active.

SMILES	SKN-1 block	PG9 Ab binder	PGE2 EP2 inh	EP2 mod	RAM inhibit	NR1D1 modulator
CC(C)C(=O)N1CCN(c2ccc(NC(=O)COc3ccccc3[N+](=O)[O-])cc2)CC1	i	i	44	i	i	i
COc1ccc2[nH]c(=O)c(CN(CCN(C)C)C(=S)NCC3CCCO3)cc2c1 (configuration not stated)	nt	nt	i	i	nt	nt
CCc1cc2cccc(C)c2nc1SCC(=O)N1CCN(C(=O)c2ccco2)CC1	i	i	i	i	i	i
O=c1[nH]c2cc([N+](=O)[O-])ccc2c2ccccc12	i	i	nt	nt	nt	i
O=c1cc(CSc2nnc(-c3cccs3)n2Cc2ccccc2)nc2sc3ccccc3n12	i	i	i	i	8.6	i
Cc1ccccc1-c1noc(-c2cccs2)n1	88	i	i	i	i	i
CCc1cccc2[nH]c3cc([N+](=O)[O-])ccc3c12	i	i	i	65	nt	i
COC(=O)c1cn(C(=O)/C=C/c2ccc(OC)c(OC)c2)c2ccccc12	i	i	43	i	i	i
CCOc1ccc(-n2nnnc2SCC(=O)N2CCC(Cc3ccccc3)CC2)cc1	nt	nt	i	i	nt	nt
Cc1ccc(-c2nnn(C3CCN(C(=O)c4snnc4C)CC3)n2)cc1	nt	nt	nt	i	nt	nt
Cc1ccc(S(=O)(=O)N2CCC(C(=O)Nc3nnc(-c4ccco4)s3)CC2)cc1	i	i	46!	i	i	i
CNC(=O)Cc1nc2ccccc2n1CC(=O)O	nt	nt	i	i	nt	nt
O=C(CSc1nc2ccccc2c(=O)n1-c1ccc(F)c(Cl)c1)Nc1ccc2c(c1)CCC2	i	i	nt	nt	nt	i
CCC(C)n1cnc2c(c1=O)c1nc3ccccc3nc1n2-c1ccc2c(c1)OCCO2 (configuration not stated)	i	i	nt	i	i	i
O=C(NC1CCN(C(=S)Nc2ccccc2Cl)CC1)C12CC3CC(CC(C3)C1)C2	nt	nt	i	i	nt	nt
O=C(O)c1ccc(N/N=C/c2cn(Cc3ccccc3F)c3ccccc23)cc1	i	i	i	87	nt	i
CS(=O)(=O)c1ccc2nc(NC(=O)c3ccccc3)sc2c1	i	i	nt	nt	nt	i
Clc1ccccc1-c1nnc(-c2ccccc2Cl)o1	67	i	i	i	i	i
CCOC(=O)c1cc(-c2ccccc2)nc2ccc(C)cc12	i	i	i	66	nt	i
CCOC(=O)c1[nH]c2ccccc2c1C	nt	nt	i	i	nt	nt
CCOc1ccc2nc(SCc3ccc(CC(=O)O)cc3)c(C#N)cc2c1	i	i	i	i	9.5	i
CC(C)(C)C(=O)[C@H]([C@@H](c1ccccc1)N1CCOCC1)N1CCOCC1	nt	nt	49	i	nt	nt
O[C@@H](c1cc([C@@]23C[C@H]4CC[C@@H]2C[C@H](C4)C3)nc2c(Cl)cc(Cl)cc12)[C@@H]1CCCCN1	nt	nt	77	i	nt	nt
O=C(Nc1ccc(F)c(F)c1)C1COc2ccccc2O1 (configuration not stated)	nt	nt	i	i	nt	nt
Cc1cccc(-n2c(SCC(=O)N3CC(=O)Nc4ccccc43)nc3ccccc3c2=O)c1C	i	i	i	i	9.6	i
SMILES	SKN-1 block	PG9 Ab binder	PGE2 EP2 inh	EP2 mod	RAM inhibit	NR1D1 modulator
O=C(O)C1C2C=CC3(CN(Cc4c(F)cccc4Cl)C(=O)C13)O2 (configuration not stated)	nt	nt	i	i	nt	nt
C=CCNCc1cc2c(C)nn(-c3ccc(F)cc3)c2[nH]c1=O	nt	nt	i	i	nt	nt
C=CCOc1c(Cl)cc(CNc2ccc(N(C)C)cc2)cc1OC	i	i	i	i	8.4	i
O=C(O)Cn1c(=O)n(Cc2ccccc2)c2ccccc21	i	i	nt	nt	nt	i
CCCCCCCc1nc2c(=O)n(C)c3ccccc3c2o1	i	i	i	70	i	i
CCC(=O)N=c1sc2cc([N+](=O)[O-])ccc2n1CCOC	i	i	i	i	i	i
CCOc1ccc2oc(-c3ccccc3)c(C(=O)N(C)C)c2c1	i	i	i	i	i	i
COc1ccc(S(=O)(=O)N2CCCCC2)cc1NC(=O)c1[nH]c(C)c(C(C)=O)c1C	i	i	nt	nt	nt	i
O=C(Nc1ccc(N2CCN(C(=O)c3ccccc3)CC2)cc1)c1ccc([N+](=O)[O-])o1	i	i	49	i	i	i
CCCCOc1ccc(-c2cc(C(F)(F)F)c(C#N)c(SCC(=O)O)n2)cc1	i	i	i	i	8.4	i
CCCn1c(=O)c2c(C(=O)OCC)cc(-c3ccco3)nc2n(CCC)c1=O	i	i	nt	i	i	i
CCn1nc(C)cc1C(=O)Sc1ccc(C)cc1	i	i	i	i	nt	i
CC(=O)CSc1nc2c(c(=O)[nH]c(=O)n2C)n1Cc1ccccc1	nt	nt	i	i	nt	nt
Cc1ccc(Nc2nnc(SCC(=O)Nc3cccc(S(=O)(=O)N4CCCCC4)c3)s2)cc1	i	i	i	i	i	i
Cc1ccc(C(=O)CNc2ccc(Br)cc2)cc1	i	i	i	i	i	i
Cc1cc2c(=O)n(CC(=O)NC(C)(C)CN3CCCC(C)C3)cnc2s1 (configuration not stated)	nt	nt	i	i	nt	nt
Cc1cccc(NC2=C(NCCO)C(=O)c3ccccc3C2=O)c1	i	i	i	i	i	i
Cc1nn(-c2ccccc2)c2sc(C(=O)N3CCN(Cc4ccccc4)CC3)cc12	nt	nt	nt	nt	nt	i
CC1(C)C2CCC1(CS(=O)(=O)N1CCOCC1)C(=O)C2 (configuration not stated)	i	i	96	i	i	i
Brc1cccc(-c2nc(-c3ccncc3)no2)c1	77	i	i	i	i	i
CCCNC(=O)c1ccc2snnc2c1	36	i	i	i	i	i
COc1cc(/C=N/NC(=O)CSc2cc(C)c(Br)cc2C)ccc1O	i	i	41	i	i	i
O=C(O)CCC(O)=C1S(=O)(=O)OCCOS1(=O)=O	nt	nt	43	i	nt	nt
Nc1cc(-c2ccco2)nn(CC(=O)NC2CCCCCCC2)c1=O	nt	nt	i	i	nt	nt
Cc1ccc(-c2nc3cc(Cl)ccc3o2)cc1	i	i	i	i	i	i
SMILES	SKN-1 block	PG9 Ab binder	PGE2 EP2 inh	EP2 mod	RAM inhibit	NR1D1 modulator
O=C(Nc1ccccc1-c1nnc(SCc2ccc(Cl)cc2)o1)c1ccccc1	i	i	i	i	8.4	i
Cc1ccc2[nH]c(=O)c(CN(Cc3ccc4c(c3)OCO4)C(=O)C3CCCCC3)cc2c1	nt	nt	i	i	nt	nt
CC(=O)COC(=O)c1cc(-c2ccccc2)nc2ccc(Br)cc12	nt	nt	i	68	nt	nt
COc1ccc2c(Cl)c(C(=O)Nc3ccccc3)sc2c1	nt	nt	i	i	nt	nt
CCCCCCCCCCCCCCCC[N+](C)(C)CCN(Cc1ccc(OC)cc1)c1ncccn1	59	nt	nt	nt	nt	nt
O=C(Nc1cccc2c1CCCC2)C1CCCN(S(=O)(=O)c2ccc(-n3cnnn3)cc2)C1 (configuration not stated)	nt	nt	i	i	nt	nt
CCOC(=O)c1ccc(-n2[nH]c(-c3ccccc3)cc2=O)cc1	i	i	i	i	9.6	i
O=C(CCC(NC(=O)OCc1ccccc1)C(=O)OCc1ccccc1)NCC(=O)OCc1ccccc1 (configuration not stated)	i	i	i	i	8.8	i
CCOC(=O)N=Nc1c(O)n(Cc2ccccc2)c2ccccc12	i	i	i	i	11	i
